Laboratory results taken from PubChem BioAssay AID1945 (The Scripps Research Institute Molecular Screening Center, 2009).
The whole screen tested about 1,600 compounds, of which about 65 (4%) were called active. Only a sample is shown. A number with no mark means an inactive call. No stated cut-off is given here; in the data, active means inhibition above about 37%; inactive means the rest.

assay: DNA intercalator displacement agents – biochemical, FID fluorescence, triplicate, artefact control for HCV NS3 helicase inhibitor project (AID 1945); conditions: DNA fluorescent intercalator displacement, at 7.9 µM, active compounds read high;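 further: 0% = vehicle and 100% = reference compound; higher means more displacement of ethidium bromide from the DNA hairpin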

| Structure (SMILES) | inhibition |
| --- | --- |
| Brc1ccccc1C1Nc2cccc3cccc(c23)N1 | 12.8% |
| Cc1ccc(-c2nn(-c3ccccc3)cc2/C=C2\SC(=S)N(CCCCCC(=O)O)C2=O)o1 | 9.08% |
| O=c1nc2s/c(=C\c3ccco3)c(=O)n2nc1Cc1ccccc1 | 7.7% |
| O=C(CCCN1C(=O)/C(=C\c2ccco2)SC1=S)Nc1cccc2ccccc12 | 6.79% |
| Cc1ccc(C)c(-n2c(SCC(=O)O)nc3sc4c(c3c2=O)CCCC4)c1 | -27.8% |
| CC(C)c1ccc(Nc2nnc(SCC(=O)c3nnc(-c4ccccc4)o3)s2)cc1 | 8.51% |
| N#C/C=C(/c1ccc(F)cc1)N1CCOCC1 | 14% |
| COc1ccc(/C=C2\SC(=S)N(CCC(=O)Nc3cccc(C(=O)O)c3)C2=O)cc1OC | 15.4% |
| COc1ccc(NC(=O)CSc2ccc(-c3ccco3)nn2)c(OC)c1 | 0.58% |
| COc1ccc(OCC(=O)Nc2nnc(-c3ccco3)s2)cc1 | -1.45% |
| Cc1cccc(NC(=O)c2sc3nc4c(c(-c5ccco5)c3c2N)CCC4)c1 | -11.3% |
| CC(=O)C1=C(O)C(=O)N(c2ccc(Br)cc2)C1c1ccc([N+](=O)[O-])cc1 (stereo not given) | -11.1% |
| Cc1ccc(C(=O)O)cc1-c1ccc(/C=C2\SC(=O)N(CC(=O)Nc3ccc4c(c3)OCO4)C2=O)o1 | 1% |
| O=C(c1cccc(-n2cccc2)c1)N1CCN(S(=O)(=O)c2ccc(F)cc2)CC1 | -4.45% |
| O=[N+]([O-])c1cc(Cl)cc(/C=N/NC(=S)Nc2cc(S(=O)(=O)N3CCOCC3)ccc2Cl)c1O | -2.03% |
| O=C1C=CC(=O)N1c1ccc(N2CCCCC2)cc1 | 17% |
| Cc1ccc(OCC(=O)c2cc(C)n(Cc3ccco3)c2C)c([N+](=O)[O-])n1 | -9.01% |
| Nc1ccc2nc3c(=O)[nH]c(=S)[nH]c3nc2c1 | -8.12% |
| COc1ccccc1C1/C(=C(/O)c2ccc(OC(C)C)cc2)C(=O)C(=O)N1c1cc(C)on1 (stereo not given) | -26.4% |
| CCC1C/C(=C/c2cccs2)C(=O)/C(=C/c2cccs2)C1 (stereo not given) | -0.49% |
| CC(=O)Nc1ccc(Nc2c3ccccc3nc3ccccc23)cc1 | 79.8% (active) |
| NS(=O)(=O)c1ccc(-c2ccc(/C=C3\SC(=O)NC3=O)o2)cc1 | 1.16% |
| O=C1N/C(=C/c2cccn2-c2ccccc2)C(=O)N1c1cccc(Cl)c1 | 12.2% |
| COc1ccccc1N1CCN(C(=O)CCS(=O)(=O)c2ccc3c(c2)NC(=O)C(C)S3)CC1 (stereo not given) | -36.4% |
| O=C(N/N=C/c1ccco1)c1csc2c1CCCC2 | -7.05% |

| Structure (SMILES) | inhibition |
| --- | --- |
| Cc1cc(N2C(=O)C(O)=C(C(=O)c3ccc(C)o3)C2c2ccc(OCc3ccccc3)cc2)no1 (stereo not given) | -15.8% |
| Cc1occc1C(=O)N/N=C/c1ccc(-c2cccc([N+](=O)[O-])c2)o1 | 1.25% |
| O=c1c2c(-c3ccccc3)ccnc2[nH]n1-c1ccccc1 | 1.8% |
| CN(C)c1ccc(N/C=C/C(=O)C(F)(F)F)cc1 | 17.8% |
| CCN(CC)CCOc1ccc2c(c1)C(=NNC(=O)c1ccccn1)c1cc(OCCN(CC)CC)ccc1-2 | 94.3% (active) |
| CCSc1nsc(NC(=O)Nc2cccc(C(C)=O)c2)n1 | 8.36% |
| COc1ccc(/C=C/C(=O)c2cc(Br)ccc(=O)c2O)cc1 | 16.2% |
| CCOC(=O)c1c(-c2ccccc2)oc2cc(Br)c(O)c(C=O)c12 | 85% (active) |
| O=C(CCl)NNc1cccc(Cl)n1 | 11.2% |
| CCOC(=O)c1nnn(-c2nc(OC)nc(N(C)C)n2)c1-c1ccccc1 | -39.7% |
| CCOc1ccc(C(C(=O)NCCOC)N(CCOC)C(=O)CCC(=O)Nc2ccccn2)cc1 (stereo not given) | -24.9% |
| CS(=O)(=O)c1ccc2c(c1)SC1=NC(=O)/C(=C/c3ccco3)C(=N)N12 | -2.29% |
| COc1cc(/C=C2/C(=O)NN(c3cccc(Cl)c3)C2=O)cc(Br)c1O | 8.6% |
| Cc1ccc(SC(CC(=O)c2ccc(C(C)(C)C)cc2)C(=O)O)cc1 (stereo not given) | -10.2% |
| Cc1cc(O)c(C(=O)/C=C/c2c(F)c(F)c(F)c(F)c2F)c(=O)o1 | 3.73% |
| CNS(=O)(=O)c1cccc(C(=O)NC2CCCc3ccccc32)c1 (stereo not given) | -7.17% |
| CC(Oc1ccccc1)C(=O)Nc1oc(-c2ccco2)c(-c2ccco2)c1C#N (stereo not given) | 13.9% |
| COC(=O)COc1ccc2c(c1C)O/C(=C\c1ccco1)C2=O | -11.8% |
| Cc1ccc(C2=N/C(=C\c3ccc(OS(=O)(=O)c4ccc(C)cc4)cc3)C(=O)O2)cc1 | -12.6% |
| CC1=NN(c2ccc(Cl)c(C(=O)O)c2)C(=O)/C1=C/c1ccc(-c2ccccc2[N+](=O)[O-])o1 | 15.8% |
| c1ccc(CSc2nnc(-c3ccco3)c(-c3ccco3)n2)cc1 | 32.8% |
| COCCNC(=O)Nc1ccc2nc(-c3ccco3)c(-c3ccco3)nc2c1 | 18.2% |
| COc1cccc(C(=O)CC(=O)C(=O)Nc2ccc([N+](=O)[O-])cc2C)c1 | 2.14% |
| CCOc1ccc(C2C3=C(CCCC3=O)N(CC(=O)O)C3=C2C(=O)CCC3)cc1 | 7.44% |
| Cc1ccc(C2Nc3cccc4cccc(c34)N2)cc1 | 17.1% |

| Structure (SMILES) | inhibition |
| --- | --- |
| Cc1ccc(/C=C/C(=O)Nc2ccc([N+](=O)[O-])c(NC(=O)/C=C/c3ccc(C)o3)c2)o1 | 33.4% |
| COc1ccc(/C=C(\NC(=O)c2ccc(OCC(C)C)cc2)C(=O)OCc2ccco2)cc1 | -43.9% |
| CS/C(=C\C(=O)c1ccco1)Nc1ccccc1Cl | -4.94% |
| CCOC(=O)c1ccccc1N1C(=O)C2Sc3[nH]c(=O)sc3C(/C=C/c3ccccc3)C2C1=O (stereo not given) | -46.6% |
| CC(C)c1ccc(C2C(C(=O)c3ccco3)=C(O)C(=O)N2CC2CCCO2)cc1 (stereo not given) | -21.9% |
| COc1cccc(CNC(=O)c2nnn(CC(=O)Nc3cc(Cl)ccc3C)c2N)c1 | 9.61% |
| COc1cc(C2CC(=O)N3CN(Cc4ccccc4)CSC3=C2C#N)ccc1OCc1ccccc1 (stereo not given) | -15.9% |
| O=C1NN(c2ccccc2)C(=O)/C1=C/c1ccc(-c2cccc(C(=O)O)c2)o1 | -0.74% |
| Clc1ccccc1CSc1nnc(-c2ccco2)c(-c2ccco2)n1 | 72.2% (active) |
| Cc1[nH]n(C(N)=S)c(=O)c1N=Nc1ccc(Cl)cc1Cl | -8.84% |
| Cc1cc(C)c2nc(-c3ccco3)cc(C(=O)O)c2c1 | -5.42% |
| Cc1ccc(S(=O)(=O)NCCC(c2ccccc2)c2ccccc2)cc1C(=O)O | -24.5% |
| O=c1[nH]c(/C=C\c2cccc(C(F)(F)F)c2)nc(O)c1[N+](=O)[O-] | -2.48% |
| Cc1ccccc1Nc1nnc(SCC(=O)c2cc3ccccc3o2)s1 | -3.69% |
| S=C(NCCc1ccccc1)N1CCCCC1 | -0.28% |
| Cc1ccc(S(=O)(=O)N/N=C\c2cc3c(cc2[N+](=O)[O-])OCO3)cc1 | 14.6% |
| Cc1nn2c(c1-c1ccccc1)N=C(c1ccco1)CC2c1ccccc1 (stereo not given) | -5.96% |
| CC(=O)Oc1cccc(N2C(=O)CC(Nc3ccc(N4CCOCC4)cc3)C2=O)c1 (stereo not given) | -9.25% |
| COc1cc(C2C(C(=O)c3ccco3)=C(O)C(=O)N2c2cc(C)on2)ccc1OCc1ccccc1 (stereo not given) | -1.69% |
| CCOC(=O)C1=C(O)/C(=C/c2cc(C)n(-c3ccccc3)c2C)N=C1C | -10.6% |
| Cc1ccc(C(CC(=O)O)Nc2nc(N3CCCCC3)nc(N3CCCCC3)n2)cc1 (stereo not given) | -62.5% |
| CSc1c(SCc2ccccc2)cnn(Cc2ccccc2)c1=O | -16.1% |
| O=C(N/N=C/c1ccc([N+](=O)[O-])o1)c1cn(-c2ccccc2)nc1-c1ccc(F)cc1 | 10.7% |
| COc1ccc(C)cc1-n1nnnc1SCC(=O)c1cc(C)n(Cc2ccco2)c1C | -39% |
| Fc1ccc(-c2ccc(-c3nn4c(-c5ccco5)nnc4s3)o2)cc1 | -13.2% |
